# Bioassay records (PubChem BioAssay)
# CtBP-E1A inh: blocks the CtBP interaction with E1A; AlphaScreen GST-E1A/His-CtBP binding, 1536-well; active compounds read low; activity change, % (test concentration not listed); 340,000 tested, 0.49% active; in the data active means activity change below about -65%; inconclusive means mostly about -30% to -63%; further: on the % scale 0 is the no-effect control and ±100 the full control effect
#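 Protein mix (5X: 125 nM each GST-E1A, His-CtBP) was incubated with pinned compound 2 h at 37 deg C in dark, in 50 mM Tris pH 8.0 buffer with 300 mM NaCl. Glutathione donor and nickel acceptor beads followed; AlphaScreen signal read after 1 h.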
# Six1-Eya2 inh: Six1/Eya2 interaction inhibition; AlphaScreen GST-Six1/His-Eya2 binding, biochemical; active compounds read low; activity change, % (concentration not given with the values); 360,000 tested, 0.56% active; AID 651725; Q15475+O00167; in the data active means activity change below about -65%; inconclusive means mostly about -30% to -63%; further: on the % scale 0 is the no-effect control and ±100 the full control effect
# Target sequence (O00167 whole entry, looked up): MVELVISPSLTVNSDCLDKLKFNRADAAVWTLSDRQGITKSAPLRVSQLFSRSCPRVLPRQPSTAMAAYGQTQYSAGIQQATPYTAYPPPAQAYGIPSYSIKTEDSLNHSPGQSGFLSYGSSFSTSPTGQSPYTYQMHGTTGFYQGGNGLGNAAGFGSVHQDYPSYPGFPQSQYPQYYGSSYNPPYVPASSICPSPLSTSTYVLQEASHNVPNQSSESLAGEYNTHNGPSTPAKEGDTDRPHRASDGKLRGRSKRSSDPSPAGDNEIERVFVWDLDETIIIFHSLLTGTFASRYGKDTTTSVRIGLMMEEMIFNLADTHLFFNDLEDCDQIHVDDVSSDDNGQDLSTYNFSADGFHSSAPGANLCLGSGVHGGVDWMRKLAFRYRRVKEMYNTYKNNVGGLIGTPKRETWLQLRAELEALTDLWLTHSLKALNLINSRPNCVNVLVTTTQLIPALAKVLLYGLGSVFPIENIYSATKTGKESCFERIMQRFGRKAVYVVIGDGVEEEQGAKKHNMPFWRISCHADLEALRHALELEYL
# Target sequence (Q15475 whole entry, looked up): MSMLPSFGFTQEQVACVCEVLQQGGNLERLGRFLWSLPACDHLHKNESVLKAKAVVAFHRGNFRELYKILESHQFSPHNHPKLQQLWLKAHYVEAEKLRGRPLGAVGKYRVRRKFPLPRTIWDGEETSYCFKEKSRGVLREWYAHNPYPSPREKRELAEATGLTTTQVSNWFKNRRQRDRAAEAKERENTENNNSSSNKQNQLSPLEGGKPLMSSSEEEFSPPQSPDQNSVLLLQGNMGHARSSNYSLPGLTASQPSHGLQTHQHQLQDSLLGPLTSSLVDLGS
#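 Six1/Eya2 binding was read as AlphaScreen signal after compounds were pinned into GST-Six1 plus His-tagged Eya2 (5X stock 250/500 nM) in pH 8.0 Tris/NaCl/TCEP buffer, beads added, then incubated 1 h, 37 C, dark.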
# BAZ2B inh: blocks human BAZ2B; Q9UIF8; AlphaScreen BAZ2B-H3K14Ac peptide displacement; Potency, µM (highest dose often 114 µM), for inactives: at the highest dose activity change, negative = inhibition, usual class: inhibitors; 360,000 tested, 4.4% active; AID 504333; further: potency means the concentration at half of the fitted maximal effect; on the % scale 0 is the no-effect control and ±100 the full control effect; nearly all actives have a fitted effect of over 60% in size
#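 Multi-concentration screen (max 110 uM) measuring displacement of acetylated histone H3 peptide from BAZ2B by AlphaScreen, using 50 nM protein, 50 nM peptide and 10 ug/mL streptavidin donor plus Ni-chelate acceptor beads.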
# G9a block: G9a (human) methyltransferase inhibition; Q96KQ7; G9a H3K9 monomethylation, AlphaScreen, 2 h; Potency, µM (titrated, usually from 102 µM), for the others: at the highest dose activity, negative = inhibition, actives largely listed as inhibitors; 350,000 tested, 8.8% active; AID 504332; further: potency means the concentration at half of the fitted maximal effect; on the % scale 0 is the no-effect control and ±100 the full control effect; nearly all actives have a fitted effect of over 75% in size
#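 Enzyme 20 nM + cpd, 15 min RT; add b-H3K9 pep 500 nM / SAM 20 uM; 2 h RT; anti-H3K9me1 Ab 0.5 ug/mL + SA donor / anti-rabbit acceptor beads 20 ug/mL each, 10 min; AlphaScreen read.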
# JMJD2A Tudor: JMJD2A Tudor domain (human) inhibition; O75164; AlphaScreen JMJD2A-Tudor / H3K4me3 peptide binding; Potency, µM (titrated, usually from 114 µM), for the others: top-dose activity change, negative = inhibition, most hits filed as inhibitors; 390,000 tested, 4.4% active; AID 504339; further: potency means the concentration at half of the fitted maximal effect; on the % scale 0 is the no-effect control and ±100 the full control effect; nearly all actives have a fitted effect of over 50% in size
# HP1b chromo inh: HP1-beta chromodomain-methylated histone interaction inhibition | AlphaScreen HP1-beta / biotin-H3K9me3 peptide binding | Potency, µM (titrated, usually from 114 µM), inactives show top-dose activity change, negative = inhibition, actives largely listed as inhibitors | 390,000 tested, 0.56% active | P83916; further: potency means the concentration at half of the fitted maximal effect; nearly all actives have a fitted effect of over 70% in size
#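 AlphaScreen: HP1-beta (50 nM) preformed 30 min with biotin-H3(1-18)K9me3 peptide (50 nM) in PBS pH 7.4, 0.01% Tween-20. Compound added for 30 min at RT, then streptavidin donor/nickel chelate acceptor beads (10 ug/mL) for 30 min.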
# The depositor's hits bear a star; u = inconclusive; x = no result given; ! = not confirmed by another sample; [ ] = dose if it differs, or a comment. This is a sample that favours compounds with a hit; in the whole collection about 10% have one here. Unless noted, the call rests on the fitted dose curve; in most records, active means well fitted inhibition curve with a large enough effect; inconclusive means small, poorly fitted or top-dose-only effect; inactive means no such curve, though single readings can be large or run the other way.
SMILES,CtBP-E1A inh,Six1-Eya2 inh,BAZ2B inh,G9a block,JMJD2A Tudor,HP1b chromo inh
C=C1CC[C@H](O)C/C1=C/C=C1\CCC[C@]2(C)C([C@H](C)CCCC(C)(C)O)CC[C@@H]12 (stereo not given in full),x,x,x,22%[59 µM],x,x
O=C(N/N=C/c1ccccn1)c1ccc(Br)cc1,-65*,u,-7%,9%,u,10%
N#Cc1nc(Cc2ccccc2)oc1NCCN1CCOCC1,11,4,-5%,u,-13%,12%
ClC(CCN1CCN(Cc2ccccc2)CC1)c1ccccc1 (stereo not given),0,11,x,x,50µM*,11%
Cc1cc(NC(=O)CSc2nc3c(c(-c4cccnc4)c2C#N)CCC3)no1,0,0,79µM*,18%[59 µM],u,22%
O=C(CN(C(=O)c1csnn1)c1ccccc1Cl)NC1CCCCC1,7,5,5%,-6%,-7%,6%
CCOC(=O)c1c(NC(=O)CSc2nnc(-c3ccco3)o2)sc(C(C)=O)c1C,-1,-9,-29%,12%[59 µM],-20%,35%
Cc1cc(C)c[n+](-c2[nH]c(=O)sc2/C=N/NC([S-])=Nc2ccccc2)c1,-3,-26,u,35µM*,u,u
O=S(=O)(Nc1ccc(NS(=O)(=O)c2ccccc2)c(Cl)c1)c1ccccc1,14,15,x,x,-10%,33%[57 µM]
C=CCOC(=O)C1=C[C@H](c2ccc(C(F)(F)F)cc2)C[C@H](OCCCCO)O1,3,5,x,x,-20%,14%
O=C(CC1SC(=Nc2ccccc2)N(CCCO)C1=O)Nc1ccc(Cl)cc1 (stereo not given),2,0,-1%,-18%[59 µM],-19%,14%
CN(Cc1ccccc1)C(=O)COC(=O)c1ccc[nH]c1=O,-13,32,x,x,22µM*,23%
CCOc1ccc2nc(N3C(=O)CNC3=S)sc2c1,-5,-23,-21%,8%,-15%,32%
CC1CC(C)CN(CCCn2c(=S)[nH]c3ccccc3c2=O)C1 (stereo not given),-7,-17,1%,79µM*,-15%,50%
CC(C)Cn1c(=O)c2ccccc2n2c(CCC(=O)Nc3ccc(F)cc3)nnc12,x,x,-1%,-4%[59 µM],-2%,14%
CCc1ccccc1N1CC(C(=O)Nc2cc(C)on2)CC1=O (stereo not given),1,0,0%,6%,1%,34%
O=C(NC(=S)N1CCCCC1CO)c1cccs1 (stereo not given),-9,13,x,x,2.8µM*,-32%
Cc1ccsc1CN(C(=O)c1oc2cc(Br)ccc2c1C)C1CCS(=O)(=O)C1 (stereo not given),x,x,-9%,-31%[59 µM],-17%,16%
COc1ccc(CNCc2ccncc2)c(OC)c1,5,6,27%,x,-13%,29%
O=C(NC(=S)Nc1ccccc1N1CCCC1)c1ccc([N+](=O)[O-])cc1,32,u,11µM*,11µM*,25µM*,22µM*
COc1cccc(/C=C/C(=O)N2CCN(c3n[nH]c(=O)[nH]c3=O)CC2)c1OC,4,-13,-16%,-5%[59 µM],-14%,28%
O=c1cc(-c2ccc(Cl)cc2)oc(=O)[nH]1,x,-1,-3%,33%[59 µM],-13%,32%
CC1Cc2ccccc2N1C(=O)CSc1nc2ccc(NC(=O)COc3ccccc3)cc2s1 (stereo not given),x,x,-13%,6%[59 µM],-2%,45%
O=C(/C=C\c1ccco1)Nc1ccc(N2CCN(C(=O)c3ccccc3)CC2)cc1,0,0,71µM*,u,-27%,-12%
Cc1ccc(C(=O)CSC2=C(C#N)C(c3ccco3)CC(=O)N2)c(C)c1 (stereo not given),-9,-19,x,u,50µM*,-40%
SMILES,CtBP-E1A inh,Six1-Eya2 inh,BAZ2B inh,G9a block,JMJD2A Tudor,HP1b chromo inh
COC(=O)c1ccc(NC(=O)C2CCCO2)cc1 (stereo not given),3,2,14%,-13%,-13%,23%
Cc1csc2c(=O)sc(NC(=O)c3ccco3)nc12,-9,-1,-1%,50µM*,-6%,16%
COc1cccc(CN(C)CC(O)COc2cc(Cl)ccc2Cl)c1 (stereo not given),x,2,56µM*,-17%,6.3µM*,u
CCc1nn(-c2ccccc2)c2nc(-c3ccccc3OC)c3cc(OC)c(OC)cc3c12,x,x,-8%,20%[59 µM],21%,74%
O=S(=O)(CC(CN1CCCCC1)N1CCCCC1)c1ccccc1 (stereo not given),x,0,-17%,-1%,-19%,43%
N#Cc1c(NCCCO)nc(NCc2ccccc2)c2c1CCN(Cc1ccccc1)C2,-19,u,32µM*,40µM*,56µM*,u
O=c1c2sccc2[nH]c(=S)n1-c1ccccc1,-2,-1,-17%,u,5.6µM*,25%
COc1ccc(C(=O)NC(=S)NNC(=O)CNC(=O)C2CCCCC2)cc1,0,6,x,8.9µM*,u,0%
O=C(c1ccc(N2CCOCC2)c([N+](=O)[O-])c1)N1CCN(c2ccccc2)CC1,-3,14,x,x,-34%,0%[57 µM]
CCN(CC)CCOc1cc2c(nn1)Oc1ccccc1N2C,-9,0,u,50µM*,u,7%
CC(C)(C)c1nnc(NS(=O)(=O)c2ccc([N+](=O)[O-])cc2)s1,x,14,-3%,10µM*,-29%,-13%
Cc1cnc(N2C(=O)c3ccc([N+](=O)[O-])cc3C2=O)s1,0,1,-20%,56µM*,u,-3%
COc1ccc(N2C(=O)c3ccccc3NC23CCCC3)cc1,4,5,-23%,u,-10%,16%
COc1ccc(NC(=O)/C(C#N)=C\c2ccc(OCc3ccc(C(=O)O)cc3)c(OC)c2)cc1,-20,-5,u,u,u,u
CCN1CCN(c2ccc(S(=O)(=O)N3CCCCC3)cc2NC(=O)/C=C/c2ccc(OC)c(OC)c2)CC1,-14,-3,u,22µM*,-35%,-6%
CCCCC(CC(O)COCCC)c1n[nH]c(=S)n1-c1ccccc1 (stereo not given),4,0,-1%,15%[0.501 µM],16µM*,40%
CC(C)(C)c1cc(NC(=O)COc2ccc(Br)cc2)n(-c2ccccc2)n1,5,7,7%,30%,10%[57.1 µM],106%
COc1ccc(/C=C/C(=O)c2cc(Cl)cc(Cl)c2O)c(OC)c1,5,3,-36%,-3%,-6%,28%
